Assay [1] in a line: qHTS assay for small molecule agonists of the p53 signaling pathway (AID 651631; calls by dose curve; further: nearly all actives have a fitted effect of over 15% in size). The method in brief: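 Stably transfected HCT-116 cells (beta-lactamase behind p53 response elements) get compounds after a 5 h settling period; 16 h later at 37 °C, FRET substrate is loaded and fluorescence read after 2 h.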
A short description of assay [2]: qHTS assay for small molecules that induce genotoxicity in human embryonic kidney cells expressing luciferase-tagged ATAD5 (AID 651632). Further: nearly all actives have a fitted effect of over 15% in size. The method in brief: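 Increased luciferase signal from ATAD5-tagged reporter cells indicates DNA-damage-driven ATAD5 induction. HEK293T cells are treated for 16 hr at 37C before detection with Amplite.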
(In general: In qHTS, concentration-response curves come from the screen itself.)

Assay [3] can be described thus: qHTS assay for small molecule agonists of the p53 signaling pathway - cell viability (AID 651633; calls by dose curve;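 further: p53RE-bla HCT reporter cells with a stable beta-lactamase p53 reporter; nearly all actives have a fitted effect of over 30% in size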). The method in brief: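 p53RE-bla cells were treated with compound for 16 hours at 37 C. Cytotoxicity was then measured as CellTiter-Glo luminescence after 30 min at room temperature.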
The nature of assay [4]: qHTS assay for small molecules that induce genotoxicity in human embryonic kidney cells expressing luciferase-tagged ATAD5 - cell viability (AID 651634; calls by dose curve; further: nearly all actives have a fitted effect of over 25% in size). The method in brief:
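Cytotoxicity counterscreen in HEK293T cells bearing an ATAD5-luciferase reporter: live-cell protease activity measured by CellTiter-Fluor fluorescence after 15.5 hr compound exposure.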

A short description of assay [5]: qHTS assay for small molecule disruptors of the mitochondrial membrane potential - cell viability (AID 720634; calls by dose curve;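 further: human HepG2 liver cancer cells; nearly all actives have a fitted effect of over 20% in size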). The method in brief:
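After overnight attachment at 37 C, HepG2 cells received compound or DMSO vehicle for 1 hr. Viability is then taken from ATP-driven luminescence following a 30 min room-temperature CellTiter-Glo step.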

The nature of assay [6]: qHTS assay for small molecule disruptors of the mitochondrial membrane potential (AID 720635). The method in brief:
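HepG2 cells exposed to compound 1 hr at 37C, then Mito-MPS dye 30 min. Ratio read of aggregate (540/590 nm) versus monomer (490/535 nm) fluorescence.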

The nature of assay [7]: qHTS assay to test for compound auto fluorescence at 590 nm (red) in HepG2 cells (AID 720674). The method in brief: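 Seeding: 2,000 HepG2 cells/well, MEM/10% FBS, overnight 37 C. Dosing: compound vs DMSO. Incubation: 1 hr, 37 C, 5% CO2. Read: fluorescence 540 ex/590 em, Rose Bengal sodium as red reference.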
Assay [8] in a line: qHTS assay to test for compound auto fluorescence at 535 nm (green) in HepG2 cells (AID 720675).
Assay [9] is described as follows: qHTS assay to test for compound auto fluorescence at 460 nm (blue) in HEK293 cells (AID 720678). The method in brief: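 Blue-channel (Ex/Em 405/460 nm) intensity measured in HEK293 cultures after overnight compound exposure at 37C; signal expressed relative to triamterene. Cells plated 2,000 per well in 10% dialyzed FBS medium and allowed 4-5 hr to attach.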
A short description of assay [10]: qHTS assay to test for compound auto fluorescence at 590 nm (red) in HEK293 cells (AID 720679). The method in brief:
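Red-channel autofluorescence (Ex/Em 540/590 nm; Rose Bengal sodium reference) was measured after overnight 37C, 5% CO2 exposure of attached HEK293 cells, 2,000 per well in medium with 10% dialyzed FBS.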

Assay [11] is described as follows: qHTS assay to test for compound auto fluorescence at 535 nm (green) in HEK293 cells (AID 720680).
The nature of assay [12]: qHTS assay to test for compound auto fluorescence at 460 nm (blue) in HEK293 cell free culture (AID 720681). In outline:
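Compounds were added to cell-free DMEM with 10% FBS and fluorescence read directly. The blue channel used 405 nm excitation and 460 nm emission, with triamterene as the reference fluorophore.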

Assay [13] is described as follows: qHTS assay to test for compound auto fluorescence at 535 nm (green) in HEK293 cell free culture (AID 720682). In outline: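 Using fluorescein as calibrant, autofluorescence was quantified at 485/535 nm in cell-free DMEM containing 10% FBS after pintool addition of compound or vehicle.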
Assay [14] can be described thus: qHTS assay to test for compound auto fluorescence at 590 nm (red) in HEK293 cell free culture (AID 720683). The method in brief: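 Cell-free wells of DMEM with 10% FBS received compound, and intrinsic fluorescence was read at excitation/emission 540/590 nm. Values expressed as equivalence to Rose Bengal sodium.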
The nature of assay [15]: qHTS assay to test for compound auto fluorescence at 590 nm (red) in HepG2 cell free culture (AID 720684). The method in brief:
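Compounds are added to culture medium (MEM, 10% FBS) lacking cells, then fluorescence is read at excitation 540 nm, emission 590 nm, with Rose Bengal sodium as the equivalency standard.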

The nature of assay [16]: qHTS assay to test for compound auto fluorescence at 460 nm (blue) in HepG2 cell free culture (AID 720685). The method in brief: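 Compound (23 nL) or DMSO pinned into cell-free MEM with 10% FBS; blue fluorescence read at 405/460 nm excitation/emission, expressed as auto-fluorescence equivalency to triamterene.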
Assay [17] in a line: qHTS assay to test for compound auto fluorescence at 460 nm (blue) in HepG2 cells (AID 720687). The method in brief: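 HepG2 cells in MEM with 10% FBS, attached overnight at 37 C, were exposed to compound or DMSO for 1 hr at 37 C, 5% CO2. Blue fluorescence was read at 405/460 nm, with triamterene as reference fluorophore.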
Assay [18] has as its target Glucocorticoid receptor (Homo sapiens) (UniProt P04150). The experiment in a line: qHTS assay to identify small molecule agonists of the glucocorticoid receptor (GR) signaling pathway (AID 720691; active means well fitted activation curve with a large enough effect in the signal ratio in the repeat runs, not every such curve was filed as active; the % refers to the signal ratio; further: potency means the concentration at half of the fitted maximal effect). The following applies: GR-bla HeLa, beta-lactamase reporter ratio, 18 h; activation: at 62.4 µM (top of the series). In outline: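 Agonist mode in a HeLa line carrying a GRE-controlled beta-lactamase reporter. Compounds act for 18 h at 37 C before a 2 h room-temperature FRET substrate step and fluorescence reading.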

For assay [19] the target is unchanged. Kind of assay: qHTS assay to identify small molecule antagonists of the glucocorticoid receptor (GR) signaling pathway (AID 720692; active means well fitted inhibition curve with a large enough effect in the signal ratio in the repeat runs, not every such curve was filed as active; the % refers to the signal ratio). The method in brief: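 Cells plated, rested 4 h at 37 C/5% CO2; compounds in DMSO pin-transferred; dexamethasone added to 5 nM final; 18 h at 37 C; B/G FRET substrate added, 2 h room temperature; fluorescence measured.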
The nature of assay [20]: qHTS assay to test for compound auto fluorescence at 535 nm (green) in HepG2 cell free culture (AID 720686).

Inconclusive results are not listed. The source made the active and inactive calls. Unless noted, the call rests on the fitted dose curve; in most records, active means well fitted curve in the direction sought with a large enough effect in the repeat runs; inconclusive means weak or mixed curves; inactive means no such curve, though single readings can be large; an effect the other way counts as inactive or inconclusive.

Glucocorticoid receptor (Homo sapiens), sequence (P04150 whole entry, looked up): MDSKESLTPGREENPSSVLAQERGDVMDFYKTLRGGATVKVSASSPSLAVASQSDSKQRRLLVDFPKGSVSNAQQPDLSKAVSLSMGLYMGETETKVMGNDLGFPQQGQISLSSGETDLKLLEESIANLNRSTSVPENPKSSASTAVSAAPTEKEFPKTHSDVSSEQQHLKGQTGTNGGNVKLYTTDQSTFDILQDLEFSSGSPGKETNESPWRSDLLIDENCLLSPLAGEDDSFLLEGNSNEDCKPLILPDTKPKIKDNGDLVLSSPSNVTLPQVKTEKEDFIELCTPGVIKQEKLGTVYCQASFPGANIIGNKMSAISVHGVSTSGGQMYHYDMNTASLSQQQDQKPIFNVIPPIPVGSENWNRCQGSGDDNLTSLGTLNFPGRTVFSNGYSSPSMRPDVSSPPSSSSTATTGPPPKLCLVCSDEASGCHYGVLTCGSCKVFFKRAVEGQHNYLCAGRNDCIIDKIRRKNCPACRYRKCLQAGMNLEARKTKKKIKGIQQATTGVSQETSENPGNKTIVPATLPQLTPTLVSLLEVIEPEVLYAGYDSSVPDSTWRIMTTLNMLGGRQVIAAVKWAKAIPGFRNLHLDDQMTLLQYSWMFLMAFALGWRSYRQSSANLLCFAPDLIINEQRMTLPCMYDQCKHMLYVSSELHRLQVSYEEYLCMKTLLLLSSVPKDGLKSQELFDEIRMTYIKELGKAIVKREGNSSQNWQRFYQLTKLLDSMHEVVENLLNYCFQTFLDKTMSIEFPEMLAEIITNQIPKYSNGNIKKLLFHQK

Turning to `CO/N=C(\C(=O)N[C@@H]1C(=O)N2C(C(=O)O)=C(C[N+]3(C)CCCC3)CS[C@H]12)c1csc(N)n1`, the Potency result in [1], in assay [2], in [3], in assay [4], in assay [5] and in [6] was “inactive” throughout. In addition, the Potency result in assay [8], in [9], in assay [12], in [16], in assay [17] and in [18] was “inactive” each time. Also, the Potency entry in assay [19] was “inactive”. Further, the compound was classed as inactive in [7], in assay [10], in assay [11], in [13], in assay [14] and in assay [15].
Regarding `C=C1[C@@H]2CC[C@@H](C2)C1(C)C`, the Potency result in assay [1], in assay [2], in assay [3], in assay [4], in assay [5] and in assay [6] was “inactive” in each case. Moreover, the Potency result in assay [8], in [9], in assay [12], in assay [16], in [17] and in assay [18] was “inactive” in each case. Also, in assay [19], the Potency result was “inactive”. Moreover, the compound was classed as inactive in assay [7], in assay [10], in assay [11], in assay [13], in assay [14] and in [15].
Turning to `CCCCCCCCCC(=O)NO`, the Potency entry in assay [1], in assay [2], in assay [3], in assay [4], in assay [5] and in assay [6] was “inactive” throughout. In addition, the Potency entry in assay [8], in assay [9], in assay [12], in assay [16] and in assay [17] was “inactive” throughout. Moreover, the compound was called inactive in [7], in [10], in assay [11], in [13] and in [14].
As to `CC/C(=C(/CC)c1ccc(OP(=O)(O)O)cc1)c1ccc(OP(=O)(O)O)cc1`, the Potency result in assay [1], in assay [2], in [3], in assay [4], in [5] and in assay [6] was “inactive” throughout. Besides, the Potency entry in assay [8], in assay [9], in assay [12], in assay [16], in assay [20] and in assay [17] was “inactive” each time. For the same compound, the outcome in [7], in [10], in [11], in [13] and in assay [14] was inactive.
As for `O=C1c2ccccc2CN2C(=O)c3ccccc3CN12`, the Potency result in [1], in assay [2], in assay [3], in assay [4], in assay [5] and in [6] was “inactive” throughout. Besides, the Potency result in assay [8], in assay [9], in [12], in assay [16], in assay [17] and in assay [18] was “inactive” each time. Moreover, in assay [19], the Potency entry is “inactive”. Moreover, the result in assay [7], in assay [10], in assay [11], in assay [13], in [14] and in [15] was inactive.
Turning to `CCOc1cc(CC(=O)N[C@@H](CC(C)C)c2ccccc2N2CCCCC2)ccc1C(=O)O`, the Potency entry in assay [1], in [2], in assay [3], in [4], in assay [5] and in assay [6] was “inactive” each time. Moreover, the Potency result in assay [8], in assay [9], in [12], in assay [16], in assay [20] and in [17] was “inactive” throughout. Moreover, the outcome in assay [7], in assay [10], in assay [11], in assay [14] and in assay [15] was inactive. Also, the Potency in assay [18] was 8.11 µM (active).

These data come from PubChem BioAssay (Tox21).
